Experimental data reported in the supplement of paper PMC8728848.
Shown is part of a subset that was picked to be rich in the strongest signals.

Assays:
Test in all cases: glycan array binding signal (z-score within array); higher = stronger binding
Conditions in all cases: glycan notation: IUPAC condensed, linker removed
[1] = biological target: GlcNAc(b1-3)Gal(b1-4)GlcNAc(b1-3)Gal(b1-4)GlcNAc(b1-2)Man(a1-3)[GlcNAc(b1-3)Gal(b1-4)GlcNAc(b1-3)Gal(b1-4)GlcNAc(b1-2)Man(a1-6)]Man(b1-4)GlcNAc(b1-4)GlcNAc
Procedure, shortened: (§1)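 Glycan array data were curated from 3228 arrays in the Consortium for Functional Glycomics database and kept only where the protein sequence was available. Glycan names were converted to IUPAC-condensed notation, and columns mapping to the same glycan were averaged. The binding signal is a within-array Z-score, averaged across arrays of the same protein sequence at different concentrations or buffers and across linkers. Negative Z-scores can be read as non-binding.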

[2] = biological target: GlcNAc(b1-3)[GlcNAc(b1-6)]Gal(b1-4)GlcNAc
Procedure, shortened: as §1

[3] = biological target: Man(a1-3)[Man(a1-6)]Man(a1-6)[Man(a1-2)Man(a1-3)]Man(b1-4)GlcNAc(b1-4)GlcNAc
Procedure, shortened: as §1

[4] = biological target: Man(b1-4)GlcNAc
Procedure, shortened: as §1

[5] = biological target: Neu5Ac(a2-3)Gal(b1-3)GalNAc
Procedure, shortened: as §1

[6] = biological target: Neu5Ac(a2-3)Gal(b1-3)GlcNAc(b1-2)Man
Procedure, shortened: as §1

[7] = biological target: Neu5Ac(a2-3)Gal(b1-3)[GlcNAc(b1-6)]GalNAc
Procedure, shortened: as §1

[8] = biological target: Neu5Ac(a2-3)Gal(b1-4)Glc
Procedure, shortened: as §1

[9] = biological target: Neu5Ac(a2-3)Gal(b1-4)GlcNAc(b1-2)Man(a1-3)[GlcNAc(b1-4)][Neu5Ac(a2-3)Gal(b1-4)GlcNAc(b1-2)Man(a1-6)]Man(b1-4)GlcNAc(b1-4)GlcNAc
Procedure, shortened: as §1

[10] = biological target: Neu5Ac(a2-3)Gal(b1-4)GlcNAc(b1-2)Man(a1-3)[Neu5Ac(a2-3)Gal(b1-4)GlcNAc(b1-2)Man(a1-6)]Man(b1-4)GlcNAc(b1-4)[Fuc(a1-6)]GlcNAc
Procedure, shortened: as §1

[11] = biological target: Neu5Ac(a2-3)Gal(b1-4)GlcNAc(b1-3)Gal(b1-4)GlcNAc
Procedure, shortened: as §1

[12] = biological target: Neu5Ac(a2-3)Gal(b1-4)GlcNAc(b1-3)Gal(b1-4)GlcNAc(b1-3)Gal(b1-4)GlcNAc(b1-2)Man(a1-3)[Neu5Ac(a2-3)Gal(b1-4)GlcNAc(b1-3)Gal(b1-4)GlcNAc(b1-3)Gal(b1-4)GlcNAc(b1-2)Man(a1-6)]GalNAc
Procedure, shortened: as §1

[13] = biological target: Neu5Ac(a2-6)Gal(b1-4)GlcNAc(b1-2)Man
Procedure, shortened: as §1

[14] = biological target: Neu5Ac(a2-6)Gal(b1-4)GlcNAc(b1-2)Man(a1-3)[Neu5Ac(a2-6)Gal(b1-4)GlcNAc(b1-2)Man(a1-6)]Man(b1-4)GlcNAc(b1-4)GlcNAc
Procedure, shortened: as §1

[15] = biological target: Neu5Ac(a2-6)Gal(b1-4)GlcNAc(b1-2)Man(a1-6)Man(b1-4)GlcNAc(b1-4)GlcNAc
Procedure, shortened: as §1

[16] = biological target: Neu5Ac(a2-6)Gal(b1-4)GlcNAc(b1-2)Man(a1-6)[Man(a1-3)]Man(b1-4)GlcNAc(b1-4)GlcNAc
Procedure, shortened: as §1

[17] = biological target: Neu5Ac(a2-6)Gal(b1-4)GlcNAc(b1-3)Gal(b1-4)GlcNAc(b1-3)[Neu5Ac(a2-6)Gal(b1-4)GlcNAc(b1-3)Gal(b1-4)GlcNAc(b1-6)]GalNAc
Procedure, shortened: as §1

[18] = biological target: Neu5Ac(a2-6)Gal(b1-4)GlcNAc(b1-3)Gal(b1-4)GlcNAc(b1-6)[Gal(b1-3)]GalNAc
Procedure, shortened: as §1

[19] = biological target: Neu5Ac(a2-6)Gal(b1-4)GlcNAc6S
Procedure, shortened: as §1

[20] = biological target: Neu5Gc(a2-3)Gal(b1-4)GlcNAc(b1-3)Gal(b1-4)GlcNAc(b1-2)Man(a1-3)[Neu5Gc(a2-3)Gal(b1-4)GlcNAc(b1-3)Gal(b1-4)GlcNAc(b1-2)Man(a1-6)]Man(b1-4)GlcNAc(b1-4)GlcNAc
Procedure, shortened: as §1

B1: Protein L(A-C2) (Finegoldia magna), Q51912 (protein)
chain: ADEPIDLEKLEEKRDKENVGNLPKFDNEVKDGSENPMAKYPDFDDEASTRFETENNEFEEKKVVSDNFFDQSEHPFVENKEETPETPETDSEEEVTIKANLIFANGSTQTAEFKGTFEKATSEAYAYADTLKKDNGEYTVDVADKGYTLNIKFAGKEKTPEEPKEEVTIKANLIYADGKTQTAEFKGTFEEATAEAYRYADALKKDNGEYTVDVADKGYTLNIKFAGKEKTPEEPKEEVTIKANLIYADGKTQTAEFKGTFEEATAEAYRYADLLAKENGKYTVDVADKGYTLNIKFAGKEKTPEEPKEEVTIKANLIYADGKTQTAEFKGTFAEATAEAYRYADLLAKENGKYTADLEDGGYTINIRFAGKKVDEKPEEKEQVTIKENIYFEDGTVQTATFKGTFAEATAEAYRYADLLSKEHGKYTADLEDGGYTINIRFAGKEEPEETPEKPEVQDGYASYEEAEAAAKEALKNDDVNKSYTIRQGADGRYYYVLSPVEAEEEKPEAQNGYATYEEAEAAAKKALENDPINKSYSIRQGADGRYYYVLSPVEAE
[1]
  glycan array binding signal (z-score): 1.91
[2]
  glycan array binding signal (z-score): -0.856
[3]
  glycan array binding signal (z-score): 4.98
[4]
  glycan array binding signal (z-score): 0.002
[5]
  glycan array binding signal (z-score): 0.418
[6]
  glycan array binding signal (z-score): 3.79
[7]
  glycan array binding signal (z-score): -0.278
[8]
  glycan array binding signal (z-score): 0.38
[9]
  glycan array binding signal (z-score): -0.228
[10]
  glycan array binding signal (z-score): 2.19
[11]
  glycan array binding signal (z-score): -1.1
[12]
  glycan array binding signal (z-score): 3.85
[13]
  glycan array binding signal (z-score): 0.253
[14]
  glycan array binding signal (z-score): -0.037
[15]
  glycan array binding signal (z-score): -0.51
[16]
  glycan array binding signal (z-score): 0.298
[17]
  glycan array binding signal (z-score): 3.89
[18]
  glycan array binding signal (z-score): 0.761
[19]
  glycan array binding signal (z-score): -0.725
[20]
  glycan array binding signal (z-score): 0.473
